Test results as given in article PMC7862700, “An all-to-all approach to the identification of sequence-specific readers for epigenetic DNA modifications on cytosine”.

Assays:
Assay in all cases: DAPPL (digital affinity profiling via proximity ligation, sequencing); 10 mM Tris-HCl pH 7.5, 50 mM NaCl, 1 mM DTT, 4% glycerol, room temperature, 30 min; GST-TFs on glutathione beads, 16-mer random dsDNA library, 0.1% formaldehyde crosslink after washing; high values mean tight binding
GABPA = biological target: T1, GABPA (Homo sapiens, UniProt Q06546 1-454); conditions: protein: recombinant; tags: N-terminal GST; dsDNA, one strand shown
T1 sequence: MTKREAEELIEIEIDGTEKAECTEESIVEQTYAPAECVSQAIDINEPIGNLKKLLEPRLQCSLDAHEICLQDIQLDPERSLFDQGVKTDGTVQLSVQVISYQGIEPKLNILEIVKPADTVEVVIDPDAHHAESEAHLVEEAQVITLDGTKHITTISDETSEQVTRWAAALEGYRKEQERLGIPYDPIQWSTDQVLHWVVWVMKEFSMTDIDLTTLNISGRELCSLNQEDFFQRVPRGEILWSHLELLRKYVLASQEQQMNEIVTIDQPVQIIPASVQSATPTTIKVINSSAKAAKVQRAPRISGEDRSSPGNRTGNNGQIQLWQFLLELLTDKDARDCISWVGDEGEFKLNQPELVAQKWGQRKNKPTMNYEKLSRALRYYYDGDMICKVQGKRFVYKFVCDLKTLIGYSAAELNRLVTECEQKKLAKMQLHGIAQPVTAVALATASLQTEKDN
In short: (§1)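 Yeast served to express human transcription factors as GST fusions, which were then captured on glutathione beads and labelled with DNA barcodes. Pooled with a tag-only sample, they were incubated with 200 nmole of a 16-mer random double-stranded DNA library for 30 min at room temperature in Tris/NaCl/DTT/glycerol buffer, washed, crosslinked with 0.1% formaldehyde, ligated by proximity, amplified by PCR and sequenced. Dividing each hexamer's read frequency for a factor by its frequency for the tag-only sample gives the binding signal.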

ELF1 = ELF1 (Homo sapiens, UniProt P32519 1-619); conditions: protein: recombinant; tags: N-terminal GST; dsDNA, one strand shown
In short: as §1

ELK3 = biological target: T2, ELK3 (Homo sapiens, UniProt P41970 1-407); conditions: protein: recombinant; tags: N-terminal GST; dsDNA, one strand shown
T2 sequence: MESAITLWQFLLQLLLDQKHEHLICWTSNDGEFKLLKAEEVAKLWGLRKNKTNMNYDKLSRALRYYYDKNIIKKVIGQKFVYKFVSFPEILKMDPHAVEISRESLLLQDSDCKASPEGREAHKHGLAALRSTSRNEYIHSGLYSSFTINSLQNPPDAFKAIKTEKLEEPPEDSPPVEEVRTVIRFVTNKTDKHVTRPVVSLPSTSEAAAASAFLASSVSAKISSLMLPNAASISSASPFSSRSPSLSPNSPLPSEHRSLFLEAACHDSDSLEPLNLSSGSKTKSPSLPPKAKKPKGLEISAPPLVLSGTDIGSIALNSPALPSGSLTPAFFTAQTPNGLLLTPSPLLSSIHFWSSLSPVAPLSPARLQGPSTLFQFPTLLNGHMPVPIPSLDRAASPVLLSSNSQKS
In short: as §1

FEV = biological target: T3, FEV (Homo sapiens, UniProt Q99581 1-238); conditions: protein: recombinant; tags: N-terminal GST; dsDNA, one strand shown
T3 sequence: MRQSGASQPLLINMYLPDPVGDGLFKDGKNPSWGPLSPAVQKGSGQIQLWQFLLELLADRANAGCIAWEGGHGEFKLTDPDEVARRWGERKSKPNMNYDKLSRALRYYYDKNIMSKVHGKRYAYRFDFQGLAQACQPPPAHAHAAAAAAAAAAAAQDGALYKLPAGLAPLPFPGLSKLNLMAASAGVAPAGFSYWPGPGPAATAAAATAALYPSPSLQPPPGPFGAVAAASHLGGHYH
In short: as §1

HSF1 = HSF1 (Homo sapiens, UniProt Q00613 1-529); conditions: protein: recombinant; tags: N-terminal GST; chain copies: 3; dsDNA, one strand shown
In short: as §1

SPIC = biological target: T4, SPIC (Homo sapiens, UniProt Q8N5J4 1-248); conditions: protein: recombinant; tags: N-terminal GST; dsDNA, one strand shown
T4 sequence: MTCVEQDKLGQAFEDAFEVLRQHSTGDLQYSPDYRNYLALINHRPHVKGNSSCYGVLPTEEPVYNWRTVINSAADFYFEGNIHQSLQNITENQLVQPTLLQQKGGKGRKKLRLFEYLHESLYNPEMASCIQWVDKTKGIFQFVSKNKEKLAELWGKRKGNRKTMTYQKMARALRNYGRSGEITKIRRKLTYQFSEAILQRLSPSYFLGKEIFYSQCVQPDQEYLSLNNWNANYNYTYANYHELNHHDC
In short: as §1

CRX = CRX (Homo sapiens, UniProt O43186 1-299); conditions: protein: recombinant; tags: N-terminal GST; dsDNA, one strand shown
In short: as §1

ETV1 = ETV1 (Homo sapiens, UniProt P50549 1-477); conditions: protein: recombinant; tags: N-terminal GST; dsDNA, one strand shown
In short: as §1

ERF = biological target: T5, ERF (Homo sapiens, UniProt P50548 1-548); conditions: protein: recombinant; tags: N-terminal GST; dsDNA, one strand shown
T5 sequence: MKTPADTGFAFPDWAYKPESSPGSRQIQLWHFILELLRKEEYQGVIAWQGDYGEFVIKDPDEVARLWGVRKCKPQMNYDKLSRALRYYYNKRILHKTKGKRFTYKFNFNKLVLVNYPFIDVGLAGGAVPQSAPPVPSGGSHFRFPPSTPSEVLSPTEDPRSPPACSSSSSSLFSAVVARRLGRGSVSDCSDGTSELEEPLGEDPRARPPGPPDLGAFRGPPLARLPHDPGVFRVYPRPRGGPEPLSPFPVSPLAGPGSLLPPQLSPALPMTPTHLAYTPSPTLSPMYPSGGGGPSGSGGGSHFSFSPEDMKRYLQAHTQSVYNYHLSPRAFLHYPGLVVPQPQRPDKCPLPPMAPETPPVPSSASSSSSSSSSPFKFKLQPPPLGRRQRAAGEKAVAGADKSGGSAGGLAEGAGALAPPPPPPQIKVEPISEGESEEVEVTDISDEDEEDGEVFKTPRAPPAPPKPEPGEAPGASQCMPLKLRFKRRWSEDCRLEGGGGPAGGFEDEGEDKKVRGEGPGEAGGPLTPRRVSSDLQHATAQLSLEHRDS
In short: as §1

ETV6 = ETV6 (Homo sapiens, UniProt P41212 1-452); conditions: protein: recombinant; tags: N-terminal GST; dsDNA, one strand shown
In short: as §1

ELK4 = biological target: T6, ELK4 (Homo sapiens, UniProt P28324-2 1-405); conditions: protein: recombinant; tags: N-terminal GST; dsDNA, one strand shown
T6 sequence: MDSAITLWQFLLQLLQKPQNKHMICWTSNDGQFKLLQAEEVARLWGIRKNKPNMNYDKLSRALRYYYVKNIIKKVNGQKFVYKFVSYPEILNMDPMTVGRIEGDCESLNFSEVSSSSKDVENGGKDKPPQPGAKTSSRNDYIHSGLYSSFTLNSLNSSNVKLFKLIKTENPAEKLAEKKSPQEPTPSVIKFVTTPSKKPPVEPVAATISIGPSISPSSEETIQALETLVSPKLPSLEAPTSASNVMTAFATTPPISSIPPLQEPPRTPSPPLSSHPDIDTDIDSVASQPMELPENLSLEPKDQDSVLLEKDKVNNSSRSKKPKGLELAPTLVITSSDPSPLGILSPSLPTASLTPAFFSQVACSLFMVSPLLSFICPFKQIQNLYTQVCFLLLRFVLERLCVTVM
In short: as §1

ETV2 = biological target: T7, ETV2 (Homo sapiens, UniProt O00321 1-342); conditions: protein: recombinant; tags: N-terminal GST; dsDNA, one strand shown
T7 sequence: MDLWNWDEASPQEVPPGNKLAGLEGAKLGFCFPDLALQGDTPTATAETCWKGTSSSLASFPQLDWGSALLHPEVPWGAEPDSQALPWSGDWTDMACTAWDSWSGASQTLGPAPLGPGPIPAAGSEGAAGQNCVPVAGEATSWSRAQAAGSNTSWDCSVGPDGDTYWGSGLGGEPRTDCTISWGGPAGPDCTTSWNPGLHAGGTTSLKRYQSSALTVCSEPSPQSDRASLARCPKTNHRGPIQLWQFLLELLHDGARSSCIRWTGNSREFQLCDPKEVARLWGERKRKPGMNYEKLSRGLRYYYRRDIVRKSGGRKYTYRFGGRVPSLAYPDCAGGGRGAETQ
In short: as §1

ETS2 = biological target: T8, ETS2 (Homo sapiens, UniProt P15036 1-469); conditions: protein: recombinant; tags: N-terminal GST; dsDNA, one strand shown
T8 sequence: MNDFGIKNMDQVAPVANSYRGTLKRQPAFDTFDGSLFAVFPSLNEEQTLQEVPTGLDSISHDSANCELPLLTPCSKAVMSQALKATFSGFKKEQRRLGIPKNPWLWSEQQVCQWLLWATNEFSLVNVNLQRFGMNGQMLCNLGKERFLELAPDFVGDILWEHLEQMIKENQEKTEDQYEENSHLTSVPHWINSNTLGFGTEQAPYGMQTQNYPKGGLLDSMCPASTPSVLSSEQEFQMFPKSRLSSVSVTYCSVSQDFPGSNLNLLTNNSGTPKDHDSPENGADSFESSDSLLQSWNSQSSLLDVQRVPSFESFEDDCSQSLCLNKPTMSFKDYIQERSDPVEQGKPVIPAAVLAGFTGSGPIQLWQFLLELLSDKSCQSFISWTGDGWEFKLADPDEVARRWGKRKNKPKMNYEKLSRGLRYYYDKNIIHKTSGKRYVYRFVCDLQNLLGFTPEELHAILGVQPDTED
In short: as §1

ETV7 = biological target: T9, ETV7 (Homo sapiens, UniProt Q9Y603 1-341); conditions: protein: recombinant; tags: N-terminal GST; dsDNA, one strand shown
T9 sequence: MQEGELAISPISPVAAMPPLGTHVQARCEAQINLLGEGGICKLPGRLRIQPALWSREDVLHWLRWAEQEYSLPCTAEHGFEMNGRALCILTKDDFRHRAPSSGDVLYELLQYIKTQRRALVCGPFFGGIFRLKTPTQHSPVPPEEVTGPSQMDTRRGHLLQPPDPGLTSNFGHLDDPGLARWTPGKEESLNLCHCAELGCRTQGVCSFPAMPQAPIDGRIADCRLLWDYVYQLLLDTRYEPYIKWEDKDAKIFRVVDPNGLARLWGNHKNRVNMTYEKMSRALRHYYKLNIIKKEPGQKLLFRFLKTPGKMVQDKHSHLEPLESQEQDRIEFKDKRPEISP
In short: as §1

HSF1, sequence (Q00613 whole entry): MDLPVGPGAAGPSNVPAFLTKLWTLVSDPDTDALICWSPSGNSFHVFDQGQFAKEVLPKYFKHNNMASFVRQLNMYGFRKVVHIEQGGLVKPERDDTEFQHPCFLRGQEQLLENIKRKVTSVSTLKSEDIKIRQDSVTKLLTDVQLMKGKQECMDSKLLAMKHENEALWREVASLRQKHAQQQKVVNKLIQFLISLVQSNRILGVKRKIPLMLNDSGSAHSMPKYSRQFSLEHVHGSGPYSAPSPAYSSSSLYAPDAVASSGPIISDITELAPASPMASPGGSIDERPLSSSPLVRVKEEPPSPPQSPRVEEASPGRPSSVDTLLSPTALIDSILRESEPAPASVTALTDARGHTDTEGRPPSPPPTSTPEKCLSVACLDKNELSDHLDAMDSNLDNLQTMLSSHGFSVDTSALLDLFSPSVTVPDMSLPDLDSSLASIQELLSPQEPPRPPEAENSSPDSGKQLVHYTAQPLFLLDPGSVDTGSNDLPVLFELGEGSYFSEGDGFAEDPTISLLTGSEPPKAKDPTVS
ETV1, sequence (P50549 whole entry): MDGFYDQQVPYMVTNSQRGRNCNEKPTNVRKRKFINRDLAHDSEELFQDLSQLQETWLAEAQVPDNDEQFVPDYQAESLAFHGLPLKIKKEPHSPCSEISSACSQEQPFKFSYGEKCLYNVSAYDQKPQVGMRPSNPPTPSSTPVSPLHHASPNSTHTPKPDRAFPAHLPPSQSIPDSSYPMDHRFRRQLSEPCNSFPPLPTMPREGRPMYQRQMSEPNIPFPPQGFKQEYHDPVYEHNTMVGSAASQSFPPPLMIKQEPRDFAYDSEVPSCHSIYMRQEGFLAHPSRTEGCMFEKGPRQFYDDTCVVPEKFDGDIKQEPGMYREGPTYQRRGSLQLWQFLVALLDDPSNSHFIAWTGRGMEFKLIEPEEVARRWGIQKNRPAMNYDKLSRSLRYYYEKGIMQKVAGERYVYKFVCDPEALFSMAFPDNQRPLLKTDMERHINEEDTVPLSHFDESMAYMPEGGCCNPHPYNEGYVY
ETV6, sequence (P41212 whole entry): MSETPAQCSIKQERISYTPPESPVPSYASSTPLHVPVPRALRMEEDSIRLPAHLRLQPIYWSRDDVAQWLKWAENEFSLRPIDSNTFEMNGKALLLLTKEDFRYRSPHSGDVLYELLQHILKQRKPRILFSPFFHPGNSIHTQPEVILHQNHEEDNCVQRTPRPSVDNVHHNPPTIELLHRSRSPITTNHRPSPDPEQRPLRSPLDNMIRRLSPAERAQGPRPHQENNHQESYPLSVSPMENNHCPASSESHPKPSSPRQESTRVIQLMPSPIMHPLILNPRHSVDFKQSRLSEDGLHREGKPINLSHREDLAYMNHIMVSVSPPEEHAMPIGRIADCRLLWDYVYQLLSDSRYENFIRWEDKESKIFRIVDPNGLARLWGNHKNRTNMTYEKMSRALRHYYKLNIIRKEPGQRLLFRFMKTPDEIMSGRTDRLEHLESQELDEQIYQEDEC
ELF1, sequence (P32519 whole entry): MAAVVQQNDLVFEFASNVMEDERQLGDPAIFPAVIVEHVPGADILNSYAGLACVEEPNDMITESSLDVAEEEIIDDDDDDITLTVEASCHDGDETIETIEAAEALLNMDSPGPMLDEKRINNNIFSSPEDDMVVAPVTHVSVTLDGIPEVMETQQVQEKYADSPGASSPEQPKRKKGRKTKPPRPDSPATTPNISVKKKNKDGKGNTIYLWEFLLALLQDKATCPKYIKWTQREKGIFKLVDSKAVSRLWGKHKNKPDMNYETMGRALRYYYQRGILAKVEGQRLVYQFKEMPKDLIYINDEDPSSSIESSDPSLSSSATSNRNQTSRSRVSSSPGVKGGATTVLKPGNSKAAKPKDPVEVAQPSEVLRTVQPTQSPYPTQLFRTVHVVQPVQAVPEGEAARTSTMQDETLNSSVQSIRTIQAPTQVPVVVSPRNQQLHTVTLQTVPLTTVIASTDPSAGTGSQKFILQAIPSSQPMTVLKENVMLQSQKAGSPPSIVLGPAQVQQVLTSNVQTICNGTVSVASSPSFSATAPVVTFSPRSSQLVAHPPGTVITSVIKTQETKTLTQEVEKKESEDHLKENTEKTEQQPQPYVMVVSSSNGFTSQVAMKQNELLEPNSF
CRX, sequence (O43186 whole entry): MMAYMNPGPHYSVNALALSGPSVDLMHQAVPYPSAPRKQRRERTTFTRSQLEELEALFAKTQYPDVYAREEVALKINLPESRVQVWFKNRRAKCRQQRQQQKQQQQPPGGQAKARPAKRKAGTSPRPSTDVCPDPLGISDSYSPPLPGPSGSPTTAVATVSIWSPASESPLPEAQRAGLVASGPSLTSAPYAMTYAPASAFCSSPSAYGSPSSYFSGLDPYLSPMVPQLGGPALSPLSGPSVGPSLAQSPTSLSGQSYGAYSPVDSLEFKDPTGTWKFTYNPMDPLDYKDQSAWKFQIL

| Sequence | binding signal (GABPA) | binding signal (ELF1) | binding signal (ELK3) | binding signal (FEV) | binding signal (HSF1) | binding signal (SPIC) | binding signal (CRX) | binding signal (ETV1) | binding signal (ERF) | binding signal (ETV6) | binding signal (ELK4) | binding signal (ETV2) | binding signal (ETS2) | binding signal (ETV7) |
| --- | --- | --- | --- | --- | --- | --- | --- | --- | --- | --- | --- | --- | --- | --- |
| TAGAAC | 1.03 fold enrichment (6-mer frequency, TF over GST control) | 1.01 fold enrichment (6-mer frequency, TF over GST control) | 1.03 fold enrichment (6-mer frequency, TF over GST control) | 1 fold enrichment (6-mer frequency, TF over GST control) | 2.74 fold enrichment (6-mer frequency, TF over GST control) | 1 fold enrichment (6-mer frequency, TF over GST control) | 1.43 fold enrichment (6-mer frequency, TF over GST control) | 1.07 fold enrichment (6-mer frequency, TF over GST control) | 1.02 fold enrichment (6-mer frequency, TF over GST control) | 1.09 fold enrichment (6-mer frequency, TF over GST control) |  |  |  |  |
| GCCTAG | 1.02 fold enrichment (6-mer frequency, TF over GST control) |  |  |  | 1.21 fold enrichment (6-mer frequency, TF over GST control) |  |  |  | 1.06 fold enrichment (6-mer frequency, TF over GST control) |  | 1.03 fold enrichment (6-mer frequency, TF over GST control) | 1.08 fold enrichment (6-mer frequency, TF over GST control) | 1 fold enrichment (6-mer frequency, TF over GST control) | 1 fold enrichment (6-mer frequency, TF over GST control) |
